In PubChem BioAssay (Tox21):
Results filed as inconclusive are left out. Activity calls are given as the source filed them. Calls follow the shape of the dose curve; as a rule, active = well fitted cell-killing curve with a large enough effect in the repeat runs; inconclusive = weak or mixed curves, or effect the other way; inactive = flat fitted curve, though single readings scatter.

Test: qHTS assay to identify small molecule agonists of the constitutive androstane receptor (CAR) signaling pathway - cell viability counter screen (AID 1224836); also: nearly all actives have a fitted effect of over 45% in size
Conditions: HepG2-CYP2B6-hCAR viability, CellTiter-Fluor, 23 h, PK11195 added to every well; series mostly up to 92.4 µM; viability change, negative = cytotoxic: at the top concentration
Description: U.S. Tox21 Program National Center for Advancing Translational Sciences [NCATS] NIH Chemical Genomics Center [NCGC] U.S. Environmental Protection Agency [EPA] National Institutes of Environmental Health Sciences [NIEHS] National Toxicology Program [NTP] U.S. Food and Drug Administration [FDA] Tox21 Assay Overview: The constitutive androstane receptor (CAR) is a nuclear receptor which regulates multiple drug metabolizing enzymes (DMEs) and transporters. Activating CAR will generally increase the transcription and subsequent translation of CYP2B6 and CYP3A4. These two DMEs represent about 50% of the drug metabolizing potential in the body. […] Recently, there have also been studies performed indicating CARs role in energy metabolism and cancer therapy. Therefore, inducing CARs activity could have a potential effect on diabetes and cancer. Identifying environmental toxins and compounds which modulate CAR, through the use of the Tox21 10K compound collection, will be an important step in determining the toxicity and potential therapeutic effects these factors will have on the human body. To differentiate true CAR agonists from cytotoxic substances, the assay is multiplexed with a cell viability assay.
Tox21 Assay Protocol Summary: A double-stable (hCAR and CYP2B6-2.2kb) transfected cell line, derived from human hepatoma (HepG2) cells, was utilized for the duration of the quantitative high-throughput screens. The HepG2-CYP2B6-hCAR cells were dispensed at 2500 cells/4 uL/well in 1536-well white solid bottom plates using a Multidrop Combi. After the assay plates were incubated at 37 C/5% CO2 for 4 hrs, 23 nL of compounds at 15 concentrations (from 5-48 columns) or positive control (from 1 to 4 columns) were transferred to the assay plates using a Pintool station. One uL of PK11195 (final concentration = 0.75 uM) was added, using a Flying Reagent Dispenser, inside each well. After a 23 hr incubation period at 37 C/5% CO2, 1 uL of CellTiter-Fluor reagent was added into each well of the assay plates using a Flying Reagent Dispenser. The fluorescence intensity in the plates was then measured using a ViewLux plate reader.
% is scaled to controls: 0 for no effect and ±100 for the full control effect; potency is read from the fitted curve at half-maximal effect.

SMILES	viability change, negative = cytotoxic	Potency
CCOC(=O)C1=NN(c2ccccc2)C(=O)C1	2.95% (inactive)	–
O=C(CCN1CCN2CCCC2C1)N1c2ccccc2Sc2ccc(Cl)cc21 (stereo not given)	-17% [at 19 µM] (inactive)	–
CC(=O)O[C@@H]1C(=O)O[C@@H]2[C@H]1OC(=O)[C@@H]2OC(C)=O	-9.71% [at 42.5 µM] (inactive)	–
CN(C)CCCNCCCN	-2.25% (inactive)	–
O=C(O)[C@@H]1[C@H]2C[C@H]3c4[nH]c5ccccc5c4CCN3C[C@@H]2CC[C@@H]1O	4.14% [at 42.5 µM] (inactive)	–
COC(Cc1ccccc1)OC	-0.214% (inactive)	–
COCCOCCOCCOCCOC	-1.34% (inactive)	–
CC(=O)N(CC(=O)N(C)C)c1ccccc1	-3.69% [at 42.5 µM] (inactive)	–
CN(C)CC/C=C1\c2ccccc2COc2ccccc21	-20.1% [at 42.5 µM] (inactive)	–
Nc1nc(CC(=O)O)cs1	-8.29% (inactive)	–
CCOC(=O)[C@H](CCc1ccccc1)N[C@H]1CCc2ccccc2N(CC(=O)O)C1=O	-24.3% [at 42.5 µM] (inactive)	–
CCCCCC/C=C/C=O	-1.75% (inactive)	–
C[C@@H](C1=C(CCN(C)C)Cc2ccccc21)c1ccccn1	-11% [at 42.5 µM] (inactive)	–
CC(CN)CCCN (stereo not given)	3.23% (inactive)	–
CC(C(=O)O)c1ccc(C(=O)c2ccccc2)s1 (stereo not given)	7.09% [at 42.5 µM] (inactive)	–
C=CC(=O)OCC(C)OCC(C)OCC(C)OC(=O)C=C (stereo not given)	-11.5% (inactive)	–
CCN(CCO)CCCC(C)Nc1ccnc2cc(Cl)ccc12 (stereo not given)	-11% [at 8.39 µM] (inactive)	–
CCCCOC(O)CC (stereo not given)	-1.81% (inactive)	–
OCC1CC2CC1C1CCC(CO)C21 (stereo not given)	-4.68% (inactive)	–
CCCCCCCCN(C)C	-4.22% (inactive)	–

SMILES	viability change, negative = cytotoxic	Potency
O=C(NN1CCCC1)NS(=O)(=O)c1ccc(Cl)cc1	5.59% [at 42.5 µM] (inactive)	–
Oc1ccc(Cc2ccccc2)cc1	-3.29% (inactive)	–
CCCCCCCCCC=O	-1.51% (inactive)	–
CCCCCOC(=O)COc1cc(N2C(=O)C3=C(CCCC3)C2=O)c(F)cc1Cl	-1.9% (inactive)	–
CC(C)CCCCCCOC(=O)c1ccc(C(=O)OCCCCCCC(C)C)c(C(=O)OCCCCCCC(C)C)c1	7.77% (inactive)	–
CC1CCc2cc(F)cc3c(=O)c(C(=O)O)cn1c23 (stereo not given)	6.11% [at 42.5 µM] (inactive)	–
Cn1sccc1=O	–	inactive
CCCCc1cc2ccccc2c(OCCN(C)C)n1	-7.85% [at 42.5 µM] (inactive)	–
CCCCCC(CO)CCC (stereo not given)	2.06% (inactive)	–
O=c1[nH]cnc2ccccc12	8.19% (inactive)	–
Cc1ccc(C)o1	-2.45% (inactive)	–
CC(C)(C)c1cc(CO)cc(C(C)(C)C)c1O	6.33% (inactive)	–
Cc1cc(C)c(S(=O)(=O)O)cc1N=Nc1cc(S(=O)(=O)O)c2ccccc2c1O	–	61.1 µM (active)
O=C(Nc1ccccc1)OCC(CN1CCCCC1)OC(=O)Nc1ccccc1 (stereo not given)	-18.8% [at 42.5 µM] (inactive)	–
CCCCCCCCCC(=O)OCC	-2.64% (inactive)	–
COc1cc(C(C)(C)C)c(O)c(C(C)(C)C)c1	3.26% (inactive)	–
CC1=CC(=O)/C(=C(/C)O)C(=O)O1	0.215% (inactive)	–
Cc1cccc(Oc2ccccc2)c1	-18.1% (inactive)	–
CC(C)CCCC(C)CCO (stereo not given)	-3.4% (inactive)	–
CCCCOc1cc(C(=O)OCCN(CC)CC)ccc1N	1.68% [at 42.5 µM] (inactive)	–
